Measurements from the supplement of paper PMC10498489.
About 330 (14%) of roughly 2,300 compounds showed activity. Not all results are given here. A number with no mark means an inactive call.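 The calls were made as follows: active = median modified Z-score above 1.96; inactive = 1.96 or below.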

test system: HepG2 Srxn1-GFP reporter cells (+30 nM CDDO-Me); experiment: Srxn1-GFP intensity median modified Z-score relative to plate median; higher = stronger NRF2 / oxidative stress reporter activation, active = hit call of the paper; settings: 10 µM; exposure time: 24h
Summary of the method: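 HepG2 Srxn1-GFP BAC reporter cells were seeded at 20,000 per well in 96-well plates and co-exposed for 24 h to compound at 10 μM and an NRF2 activator at 30 nM, with DMSO at ≤0.1%, in three replicate plates. Cells were fixed with formaldehyde, stained with Hoechst and imaged by confocal microscopy, and cytoplasmic GFP was measured per cell, with images holding under 100 cells discarded. The reported value is the median over replicates of each plate's modified Z-score of GFP intensity. For this score, scaling used 1.4826 × median absolute deviation.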

SMILES | Srxn1-GFP intensity median modified Z-score
Oc1c(I)cc(Cl)c2cccnc12 [euspeclibcmpd705] | 2.87 (active)
C=C(C)c1cc(O)c(C)cc1O [euspeclibcmpd1354] | 6.7 (active)
C=CC1=C(C)c2cc3[nH]c(cc4[nH]c(cc5nc(cc1n2)=C(C)C5=CCC(=O)O)c(CCC(=O)O)c4C)c(C)c3=CC [euspeclibcmpd1059] | 0.562
O=C(O)c1cc(O)c(O)c(O)c1 [euspeclibcmpd1010] | -0.0488
CCOc1ccc2ccccc2c1C(=O)NC1C(=O)N2C1SC(C)(C)C2C(=O)O (configuration not stated) [euspeclibcmpd2391] | -0.175
NN=c1[nH]ncc2ccccc12 [euspeclibcmpd806] | -0.328
CCN(CC)CCNC(=O)COc1ccc(OC)cc1 [euspeclibcmpd2435] | -0.25
N=C(N)N/N=C\c1c(Cl)cccc1Cl [euspeclibcmpd143] | 0.55
O=C(c1ccc(COc2ccc(Cl)cc2)cc1)N1CCN(Cc2ccc3c(c2)OCO3)CC1 | 1.17
CCCC(NC(C)C(=O)N1C(C(=O)O)C[C@@H]2CCCC[C@@H]21)C(=O)OCC (stereo partly drawn) [euspeclibcmpd721] | -0.404
CC(=O)Oc1c(C)cccc1C(=O)O [euspeclibcmpd1264] | -0.393
O=C(O)c1ccccc1OP(=O)(O)O [euspeclibcmpd1073] | -0.579
CCN[C@@H]1C[C@H](N)[C@@H](O[C@H]2OC(CN)=CC[C@H]2N)[C@H](O)[C@H]1OC1OC[C@](C)(O)[C@H](NC)[C@H]1O (some centres not stated) [euspeclibcmpd845] | -0.391
NCCCS(=O)(=O)O [euspeclibcmpd386] | -0.0155
CCN(CC)Cc1ccc(N=c2cc[nH]c3cc(Cl)ccc23)cc1O [euspeclibcmpd22] | 3.72 (active)
N#CC(c1ccc(Cl)cc1)c1c(Cl)cc(-n2ncc(=O)[nH]c2=O)cc1Cl (configuration not stated) [euspeclibcmpd478] | 15 (active)
CN(C/C=C/C#CC(C)(C)C)Cc1cccc2ccccc12 [euspeclibcmpd767] | 3.24 (active)
CC(C)[N+](C)(CCOC(=O)C1c2ccccc2Oc2ccccc21)C(C)C [euspeclibcmpd254] | 0.13
COc1cccc(OC)c1C(=O)NC1C(=O)N2C1SC(C)(C)C2C(=O)O (configuration not stated) [euspeclibcmpd2201] | 0.364
N=c1[nH]c(=O)c2ncn(COC(CO)CO)c2[nH]1 [euspeclibcmpd487] | 0.251
c1ccc2c(Cc3c[nH]c4ccccc34)c[nH]c2c1 [euspeclibcmpd2024] | 18.3 (active)

SMILES | Srxn1-GFP intensity median modified Z-score
C=Cc1c(C=c2[nH]c(=Cc3[nH]c(C=c4[nH]c(O)c(C=C)c4=C)c(C)c3CCC(=O)O)c(CCC(=O)O)c2C)[nH]c(O)c1C [euspeclibcmpd1536] | 0.744
Oc1c(Br)cc(Br)c2cccnc12 [euspeclibcmpd1032] | 4.39 (active)
CCCCNC(=O)c1ccc(NC(C)=O)cc1 | 0.99
O=c1[nH]c(=O)n([C@H]2C[C@H](O)C(CO)O2)cc1I (some centres not stated) [euspeclibcmpd2208] | 0
CC(=O)OC1(C(C)=O)CCC2C3=CC(Cl)=C4CC(=O)C5CC5C4(C)C3CCC21C (configuration not stated) [euspeclibcmpd1971] | -0.163
O=C(NCCC(=O)N1CCN(Cc2ccc3c(c2)OCO3)CC1)c1ccc(Cl)cc1 | 1.31
CC(=O)OCC(=O)[C@@]1(O)CCC2C3CC=C4CC(=O)CC[C@]4(C)[C@@]3(F)[C@@H](O)C[C@@]21C (some centres not stated) [euspeclibcmpd127] | -0.373
O=C1OC(CN2CCOCC2)CN1/N=C/c1ccc([N+](=O)[O-])o1 (stereo not drawn) [euspeclibcmpd1273] | 0.605
CCCCNc1ccc(C(=O)OCCN(C)C)cc1 [euspeclibcmpd287] | -0.0522
CC(=O)Nc1c(I)c(NC(C)=O)c(I)c(C(=O)O)c1I [euspeclibcmpd867] | -0.167
CCOc1ccc2[nH]c3cc(N)ccc3c(=N)c2c1 [euspeclibcmpd1203] | 63.5 (active)
C#CCCCCCCCCCCCC(O)CC(O)COC(C)=O (configuration not stated) [euspeclibcmpd1372] | 3.35 (active)
COC(=O)C[C@H]1C(C)(C)[C@@H](O)C2CC3=C4C=C(OC)O[C@@H](c5ccoc5)[C@]4(C)CCC3[C@@]1(C)C2=O (stereo partly drawn) [euspeclibcmpd1395] | 1.94
COc1ccc2c(c1)OCC(Cc1ccc(OC)c(O)c1)C2=O (configuration not stated) [euspeclibcmpd1628] | 21.4 (active)
C[C@H](Cn1cnc2c(=N)nc[nH]c21)OCP(=O)(O)O [euspeclibcmpd1075] | -0.0246
COC(=O)CC1C(C)(C)C(OC(C)=O)C2C(OC(C)=O)C34OC2(O)C1(C)C3CCC1(C)C4=CC(=O)OC1c1ccoc1 (configuration not stated) [euspeclibcmpd1938] | -0.377
Oc1c(I)cc(Cl)c2cccnc12 | 1.31
N=C(N)c1ccc(OCCCCCOc2ccc(C(=N)N)cc2)cc1 [euspeclibcmpd1040] | 12.5 (active)
COC(=O)c1c(C)cc(O)cc1O [euspeclibcmpd2120] | -0.435
O=C1CCC(N2C(=O)c3ccccc3C2=O)C(=O)N1 (stereo not drawn) [euspeclibcmpd588] | -0.192
CN(C)[C@@H]1C(O)=C(C(N)=O)C(=O)[C@@]2(O)C(O)c3c(c(O)c4c(Cl)ccc(O)c4c3O)C[C@@H]12 (some centres not stated) [euspeclibcmpd85] | -0.132
